High-throughput results as filed in PubChem.
Sampled rows, rich in hits. Any-hit rate of the full collection: about 4.6%.
ABHD5 PLIN5 PPI: ABHD5-PLIN5 interaction inhibitors, primary screen, cell lysate, split luciferase complementation, luminescence | Perilipin-5 (Homo sapiens) + 1-acylglycerol-3-phosphate O-acyltransferase ABHD5 (Homo … | Split G. princeps luciferase complementation, 4 h | inhibition, % at 4 µM | 360,000 compounds, 0.78% hits | AID 602281, 2012;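 active means inhibition above the mean inhibition across every tested compound plus 3 SD, cut at about 22% in these data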;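 further: 0% = DMSO only wells and the 100% control is not disclosed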
Target sequence (Q00G26 whole entry, looked up): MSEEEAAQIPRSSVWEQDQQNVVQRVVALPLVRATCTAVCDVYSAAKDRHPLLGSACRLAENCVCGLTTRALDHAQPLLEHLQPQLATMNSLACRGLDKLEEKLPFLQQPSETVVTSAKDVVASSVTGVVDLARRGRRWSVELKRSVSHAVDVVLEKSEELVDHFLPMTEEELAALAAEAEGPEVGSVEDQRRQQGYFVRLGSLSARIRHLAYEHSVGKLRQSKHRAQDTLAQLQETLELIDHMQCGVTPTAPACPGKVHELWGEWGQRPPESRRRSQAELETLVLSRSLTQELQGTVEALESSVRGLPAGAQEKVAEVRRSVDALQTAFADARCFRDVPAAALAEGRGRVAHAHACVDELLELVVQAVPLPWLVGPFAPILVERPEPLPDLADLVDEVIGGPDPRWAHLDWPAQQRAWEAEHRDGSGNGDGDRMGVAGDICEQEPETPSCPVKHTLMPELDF
Target sequence (Q8WTS1 whole entry, looked up): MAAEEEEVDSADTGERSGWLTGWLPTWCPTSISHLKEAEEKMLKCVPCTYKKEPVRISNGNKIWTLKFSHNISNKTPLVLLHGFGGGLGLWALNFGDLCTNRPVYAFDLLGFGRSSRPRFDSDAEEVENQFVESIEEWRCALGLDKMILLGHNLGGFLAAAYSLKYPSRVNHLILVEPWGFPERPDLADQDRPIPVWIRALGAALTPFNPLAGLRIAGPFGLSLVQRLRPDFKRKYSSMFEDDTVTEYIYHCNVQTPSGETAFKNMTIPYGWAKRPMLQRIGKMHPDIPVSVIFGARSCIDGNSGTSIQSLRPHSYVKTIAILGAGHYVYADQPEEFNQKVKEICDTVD
Peg3 prom inh-1: Peg3 promoter-driven luciferase inhibitors, primary screen, cell-based, HeLa, luciferase luminescence | HeLa PEG-Prom luciferase reporter, overnight | inhibition, % at 20 µM | 360,000 compounds, 1.7% hits | AID 588405, 2011;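 active means inhibition of at least 50% at 20 µM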
Mdm2-MdmX inh: inhibitors of human Mdm2-MdmX association, primary screen, cell-based, luminescence, split luciferase, SaOS-2, uHTS. 330,000 compounds, 3% hits. SaOS-2 split-luciferase Mdm2/MdmX complementation. inhibition, % at 8 µM;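 active means inhibition of at least 50% at 8 µM in the primary screen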
CF NFkB inh: inhibitors of PAF-induced NF-kB signaling, primary screen, cell-based, GFP fluorescence, uHTS; KKLEB NF-kB-GFP reporter, GFP fluorescence overnight; inhibition, % at 5 µM; 360,000 compounds, 0.86% hits;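 active means at least 50% inhibition at 5 µM, scaled per plate between neutral and stimulator controls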;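 further: PAF is a Pseudomonas aeruginosa culture filtrate used as stimulus; plate controls were PAF-stimulated DMSO wells for no effect and unstimulated DMSO wells for full effect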
HIF-2a inh: HIF-2a reporter inhibitors, primary screen, luminescence, 786-0 RCC cells. 786-0 RCC cells HIF-2a reporter, luciferase luminescence, overnight. inhibition, % at 18.8 µM. 360,000 compounds, 0.72% hits. AID 624352, 2012;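 active means inhibition of the luminescence signal of 40% or more relative to plate controls, in a single-dose primary screen at 18.75 µM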
KKLEB cytotox: cytotoxicity in KKLEB CF airway cells, primary screen, cytotoxicity control for CF NF-kB inhibitor project, cell-based, uHTS, fluorescence assay plates. 360,000 compounds, 0.36% hits. activity change (cytotoxicity), % at 5 µM. KKLEB CF airway cells viability, ATPlite luminescence, overnight; hits give low values; cells stimulated with P. aeruginosa culture filtrate;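 active means corrected activity change at or below -50% at 5 µM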
Mdm2-MdmX conf: Mdm2-MdmX complex disruptors, retested hits, confirmation, luminescence, single concentration | shares compounds with Mdm2-MdmX inh | Mdm2-MdmX binding, luminescent assay | inhibition, % at 8 µM | 10,000 compounds, 55% hits | AID 489028, 2010; in the data active means inhibition above about 40%
Full FLuc ctr: full-length luciferase signal inhibition, confirmation, counter-screen for Mdm2/MdmX interaction inhibitor project, cell-based, single concentration, SaOS-2; shares compounds with Mdm2-MdmX inh; SaOS-2 full-length luciferase counterscreen, luminescence; inhibition, % at 8 µM; 6,200 compounds, 77% hits;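 active means mean inhibition at 8 µM reaching about 37%, which flags the compound as non-specific, limit read from the data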;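 further: p53-null SaOS-2 cells with luciferase driven by a doxycycline-inducible promoter; compound on cells about two nights before reading with doxycycline added after day one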
Peg3 prom inh-2: Peg3 promoter reporter inhibitors, retest, confirmation, cell-based, HeLa, luciferase reporter, single concentration; shares compounds with Peg3 prom inh-1; HeLa PEG-Prom luciferase reporter, luminescence, overnight; inhibition, % at 20 µM; 1,300 compounds, 84% hits;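 active means at 20 µM dose, 40% or more inhibition averaged across four replicates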
* = called active by the depositor; . = no result given; ! = not active in a repeat.

SMILES | ABHD5 PLIN5 PPI | Peg3 prom inh-1 | Mdm2-MdmX inh | CF NFkB inh | HIF-2a inh | KKLEB cytotox | Mdm2-MdmX conf | Full FLuc ctr | Peg3 prom inh-2
O=C(N/N=C(\c1ccccc1)c1ccccn1)c1cccc([N+](=O)[O-])c1 | 3 | 51* | 79* | -5 | 13 | 2 | 66* | 20 | 62*
COc1cccc(NC(=O)Nc2cccc(C(=O)O)c2)c1 | 2 | 67* | 42 | 6 | 81* | 4 | . | . | 55*
CCCOc1ccc(NC(=O)CC2C(=O)N(CC)C(=S)N2CCCN2CCN(Cc3ccccc3)CC2)cc1 (stereo not drawn) | 9 | 76* | 81* | -12 | 8 | -15 | 46* | 65* | 80*
Cc1ccc(Cn2c(-c3nonc3N)nc3ccccc32)cc1 | -2 | 9 | 36 | 19 | 8 | -6 | . | . | .
COC(=O)c1cn(C(=O)c2ccc3c(c2)OCO3)c2ccccc12 | -7 | 0 | . | 8 | -15 | -12 | . | . | .
CCN1C(=O)C(=Cc2cccc(OC)c2Oc2ccc([N+](=O)[O-])cc2[N+](=O)[O-])SC1=S | 5 | 108* | 100* | 88* | 6 | -84* | 95* | 28 | 72*
Cc1nc(NC(=O)/C=C/c2ccccc2)sc1C(=O)Nc1ccc(Cl)cc1 | -2 | 53* | 50* | 34 | 34 | -41 | 40 | 53* | 23
O=c1[nH]c(=O)n(C2OC(CO)C(O)C2O)cc1F (stereo not drawn) | 4 | 75* | . | 11 | 5 | -11 | . | . | 75*
CCOC(=O)c1c(NC(=O)COc2ccccc2F)sc2c1CC(C)(C)NC2(C)C | 8 | 86* | 84* | 23 | 4 | -11 | 72* | 63* | 80*
Cn1cc(CN2CCCC(C(=O)Nc3ccc(-c4cccc(F)c4)cc3)C2)cn1 (stereo not drawn) | 13 | 53* | 37 | 11 | 6 | -13 | . | . | 77*
Fc1ccc(Nc2nc(-c3ccncc3)nc3ccccc23)cc1F | -6 | 54* | 82* | -21 | 10 | -9 | 81* | 64* | 33
CC(C)CC(N)c1csc(Nc2ccc(C(=O)N(C)Cc3ccccc3)cn2)n1 (stereo not drawn) | 4 | 60* | . | 17 | 11 | -8 | . | . | 85*
CCOc1ccc(-n2nc3ccc(N)cc3n2)cc1 | 6 | -112 | -28 | 1 | 36 | -20 | . | . | .
CCCC[C@@H]1CNCCN1CCCc1cc(OC)c(OC)c(OC)c1 | 3 | -2 | 15 | 8 | -2 | -2 | . | . | .
COc1cccc(Nc2nc(C(N)Cc3ccccc3)cs2)n1 (stereo not drawn) | -12 | 89* | . | 11 | -5 | -12 | . | . | 96*
CC(NNC(=S)N1CCN(c2ccccn2)CC1)c1nccc2ccccc12 (stereo not drawn) | 8 | 92* | . | 0 | 52* | -12 | . | . | 87*
Oc1c(Br)cc(Br)c2cccnc12 | -2 | 50* | . | 3 | 15 | 11 | . | . | 59*
Cc1ccccc1CC(=O)Nc1cccnc1 | -2 | 10 | 25 | -17 | 12 | -1 | . | . | .
Cn1cccc1-c1cc(C(=O)N/N=C/c2cc(Br)ccc2O)[nH]n1 | 0 | 58* | 74* | 4 | 3 | 7 | 78* | 26 | 62*
Cc1nc(NC(=O)/C=C/c2ccccc2)sc1C(=O)Nc1ccccc1Cl | 7 | -17 | 23 | 2 | -17 | 5 | . | . | .
O=C1CCCCCC(=O)[C@H](O)C[C@H](c2ccccc2)O1 | 0 | . | . | . | -1 | . | . | . | .
CCN1CCN(Cc2ccc(NC(=O)c3cc(NC(=O)c4ccno4)cc(OC)c3)cc2C(F)(F)F)CC1 | 16 | 62*! | 55* | 9 | -26 | -4 | 38 | 61* | 48*
COc1ccc(CN(C)CC(=O)Nc2cc3oc4ccccc4c3cc2OC)c(OC)c1 | -4 | -2 | 25 | 8 | 11 | 1 | . | . | .
COc1cc2c(cc1NC(=S)Nc1cccc3ccccc13)oc1ccccc12 | -11 | -68 | -14 | 4 | -73 | -1 | . | . | .
O=c1[nH]c(=O)c2cc3ccccc3nc2[nH]1 | -12 | 0 | . | -52 | -12 | 6 | . | . | .
SMILES | ABHD5 PLIN5 PPI | Peg3 prom inh-1 | Mdm2-MdmX inh | CF NFkB inh | HIF-2a inh | KKLEB cytotox | Mdm2-MdmX conf | Full FLuc ctr | Peg3 prom inh-2
CN(C)CCCN(C(=O)c1ccc(C(=O)c2ccccc2)cc1)c1nc2cc3c(cc2s1)OCO3 | 13 | 86* | 75* | 11 | -4 | -7 | 48* | 32 | 90*
CCOc1ccc(/C=C2/C(=O)N(c3ccc(OC)cc3)C(=S)N2CC(=O)OC)cc1OCC | 1 | 15 | 7 | -10 | 24 | -40 | . | . | .
O=C(NNC(=O)c1cccnc1SCc1cccc([N+](=O)[O-])c1)c1ccccn1 | 8 | 55* | 55* | 1 | 17 | 5 | 79* | 21 | 70*
CCOc1ccc(C(C)=O)cc1CSC(=N)N | -5 | 4 | -1 | -29 | 2 | 17 | . | . | .
CCCCN1CC(N2CCCCC2)CS1(=O)=O (stereo not drawn) | 8 | -8 | . | -30 | 5 | 8 | . | . | .
COC(=O)c1c(N)sc(C(=O)NCCc2ccccc2)c1C | -5 | 78* | 65* | -4 | 66* | -20 | 59* | 73* | 65*
CCOC(=O)[C@H]1[C@H]2COc3ccc(C)cc3[C@@H]2N2C(=O)c3cc(F)c(F)cc3NC(=O)[C@@]12C | -5 | 14 | 9 | 4 | 0 | -5 | . | . | .
